{
  "source": "the supplement of paper PMC8728848",
  "binders": {"B1": {"name": "Aap lectin (Staphylococcus epidermidis) (protein)", "chain": "VNLNYSSPFMSLLSMPADSSSNNTKNTIDIPPTTVKGRDNYDFYGRVDIESNPTDLNATNLTRYNYGQPPGTTTAGAVQFKNQVSFDKDFDFNIRVANNRQSNTTGADGWGFMFSKKDGDDFLKNGGILREKGTPSAAGFRIDTGYYNNDPLDKIQKQAGQGYRGYGTFVKNDSQGNTSKVGSGTPSTDFLNYADNTTNDLDGKFHGQKLNNVNLKYNASNQTFTATYAGKTWTATLSELGLSPTDSYNFLVTSS"}},
  "assay_in_all_cases": "glycan array binding signal (z-score within array); higher = stronger binding",
  "details_in_all_cases": "glycan notation: IUPAC condensed, linker removed",
  "key": {"[1]": {"target": "GalNAc(b1-4)GlcNAc(b1-2)Man(a1-3)[GalNAc(b1-4)GlcNAc(b1-2)Man(a1-6)]Man(b1-4)GlcNAc(b1-4)GlcNAc", "in_short": "(§1)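 Negative Z-scores can be read as non-binding. The Z-score is calculated within each array and then averaged across arrays of one protein sequence at different concentrations or buffers and across linkers. Arrays, 3228 in all, were curated from the Consortium for Functional Glycomics database and kept only where the protein sequence was available.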"}, "[2]": {"target": "GlcNAc(b1-2)Man(a1-3)[GlcNAc(b1-4)][GlcNAc(b1-2)Man(a1-6)]Man(b1-4)GlcNAc(b1-4)GlcNAc", "in_short": "as §1"}, "[3]": {"target": "GlcNAc(b1-3)Gal(b1-4)Glc", "in_short": "as §1"}, "[4]": {"target": "GlcNAc(b1-3)Gal(b1-4)GlcNAc", "in_short": "as §1"}, "[5]": {"target": "GlcNAc(b1-3)Gal(b1-4)GlcNAc(b1-2)Man(a1-3)[GlcNAc(b1-3)Gal(b1-4)GlcNAc(b1-2)Man(a1-6)]Man(b1-4)GlcNAc(b1-4)GlcNAc", "in_short": "as §1"}, "[6]": {"target": "GlcNAc(b1-3)Gal(b1-4)GlcNAc(b1-3)Gal(b1-4)GlcNAc(b1-2)Man(a1-3)[GlcNAc(b1-3)Gal(b1-4)GlcNAc(b1-3)Gal(b1-4)GlcNAc(b1-2)Man(a1-6)]Man(b1-4)GlcNAc(b1-4)GlcNAc", "in_short": "as §1"}, "[7]": {"target": "GlcNAc(b1-3)Gal(b1-4)GlcNAc(b1-6)[GlcNAc(b1-3)Gal(b1-3)]GalNAc", "in_short": "as §1"}, "[8]": {"target": "Man(a1-2)Man(a1-3)[Man(a1-2)Man(a1-6)]Man(a1-6)[Man(a1-2)Man(a1-2)Man(a1-3)]Man", "in_short": "as §1"}, "[9]": {"target": "Man(a1-3)[Man(a1-6)]Man(b1-4)GlcNAc(b1-4)[Fuc(a1-6)]GlcNAc", "in_short": "as §1"}, "[10]": {"target": "Neu5Ac(a2-3)Gal(b1-3)GlcNAc(b1-2)[Neu5Ac(a2-3)Gal(b1-3)GlcNAc(b1-4)]Man(a1-6)[Neu5Ac(a2-3)Gal(b1-3)GlcNAc(b1-2)Man(a1-3)]Man(b1-4)GlcNAc(b1-4)GlcNAc", "in_short": "as §1"}, "[11]": {"target": "Neu5Ac(a2-3)Gal(b1-4)GlcNAc(b1-2)Man", "in_short": "as §1"}, "[12]": {"target": "Neu5Ac(a2-3)Gal(b1-4)GlcNAc(b1-3)Gal(b1-4)GlcNAc(b1-2)Man(a1-3)[Neu5Ac(a2-3)Gal(b1-4)GlcNAc(b1-3)Gal(b1-4)GlcNAc(b1-2)Man(a1-6)]Man(b1-4)GlcNAc(b1-4)GlcNAc", "in_short": "as §1"}, "[13]": {"target": "Neu5Ac(a2-3)Gal(b1-4)GlcNAc(b1-3)Gal(b1-4)GlcNAc(b1-3)[Neu5Ac(a2-3)Gal(b1-4)GlcNAc(b1-3)Gal(b1-4)GlcNAc(b1-6)]GalNAc", "in_short": "as §1"}, "[14]": {"target": "Neu5Ac(a2-3)Gal(b1-4)[Fuc(a1-3)]GlcNAc(b1-2)Man", "in_short": "as §1"}, "[15]": {"target": "Neu5Ac(a2-6)Gal(b1-4)GlcNAc(b1-2)Man(a1-3)[GlcNAc(b1-2)Man(a1-6)]Man(b1-4)GlcNAc(b1-4)GlcNAc", "in_short": "as §1"}, "[16]": {"target": "Neu5Ac(a2-6)Gal(b1-4)GlcNAc(b1-2)Man(a1-6)Man(b1-4)GlcNAc(b1-4)GlcNAc", "in_short": "as §1"}, "[17]": {"target": "Neu5Ac(a2-6)Gal(b1-4)GlcNAc(b1-3)Gal(b1-4)GlcNAc(b1-2)Man(a1-3)[Neu5Ac(a2-6)Gal(b1-4)GlcNAc(b1-3)Gal(b1-4)GlcNAc(b1-2)Man(a1-6)]GalNAc", "in_short": "as §1"}, "[18]": {"target": "Neu5Ac(a2-6)Gal(b1-4)GlcNAc(b1-3)Gal(b1-4)GlcNAc(b1-3)[Neu5Ac(a2-6)Gal(b1-4)GlcNAc(b1-3)Gal(b1-4)GlcNAc(b1-6)]GalNAc", "in_short": "as §1"}, "[19]": {"target": "Neu5Ac(a2-6)Gal(b1-4)GlcNAc(b1-3)Gal(b1-4)[Fuc(a1-3)]GlcNAc(b1-3)Gal(b1-4)[Fuc(a1-3)]GlcNAc", "in_short": "as §1"}, "[20]": {"target": "Neu5Ac(a2-6)GalNAc", "in_short": "as §1"}, "[21]": {"target": "Neu5Ac(a2-6)GalNAc(b1-4)GlcNAc6S", "in_short": "as §1"}, "[22]": {"target": "Neu5Ac(a2-8)Neu5Ac(a2-3)Gal(b1-4)Glc", "in_short": "as §1"}, "[23]": {"target": "Neu5Ac(a2-8)Neu5Ac(a2-8)Neu5Ac(a2-8)Neu5Ac(a2-3)[GalNAc(b1-4)]Gal(b1-4)Glc", "in_short": "as §1"}, "[24]": {"target": "Neu5Ac(b2-6)GalNAc", "in_short": "as §1"}, "[25]": {"target": "Neu5Ac9Ac(a2-3)Gal(b1-3)GlcNAc", "in_short": "as §1"}, "[26]": {"target": "Neu5Gc(a2-6)Gal(b1-4)GlcNAc", "in_short": "as §1"}, "[27]": {"target": "Neu5Gc(a2-6)GalNAc", "in_short": "as §1"}, "[28]": {"target": "Neu5Gc(a2-8)Neu5Gc(a2-3)Gal(b1-4)GlcNAc", "in_short": "as §1"}},
  "note": "Many of the other results were omitted from the sample, so the strongest signals are more common in it than they were.",
  "data": [
    {"binder": "B1", "values": [
      {"measurement": "glycan array binding signal (z-score)", "setting": "[1]", "value": 3.29},
      {"measurement": "glycan array binding signal (z-score)", "setting": "[2]", "value": -0.698},
      {"measurement": "glycan array binding signal (z-score)", "setting": "[3]", "value": 0.941},
      {"measurement": "glycan array binding signal (z-score)", "setting": "[4]", "value": -0.278},
      {"measurement": "glycan array binding signal (z-score)", "setting": "[5]", "value": 0.543},
      {"measurement": "glycan array binding signal (z-score)", "setting": "[6]", "value": 3.83},
      {"measurement": "glycan array binding signal (z-score)", "setting": "[7]", "value": -0.968},
      {"measurement": "glycan array binding signal (z-score)", "setting": "[8]", "value": -0.858},
      {"measurement": "glycan array binding signal (z-score)", "setting": "[9]", "value": -0.887},
      {"measurement": "glycan array binding signal (z-score)", "setting": "[10]", "value": -0.885},
      {"measurement": "glycan array binding signal (z-score)", "setting": "[11]", "value": -0.335},
      {"measurement": "glycan array binding signal (z-score)", "setting": "[12]", "value": -0.87},
      {"measurement": "glycan array binding signal (z-score)", "setting": "[13]", "value": -0.88},
      {"measurement": "glycan array binding signal (z-score)", "setting": "[14]", "value": -0.708},
      {"measurement": "glycan array binding signal (z-score)", "setting": "[15]", "value": -0.88},
      {"measurement": "glycan array binding signal (z-score)", "setting": "[16]", "value": -0.806},
      {"measurement": "glycan array binding signal (z-score)", "setting": "[17]", "value": -0.905},
      {"measurement": "glycan array binding signal (z-score)", "setting": "[18]", "value": 2.93},
      {"measurement": "glycan array binding signal (z-score)", "setting": "[19]", "value": -0.333},
      {"measurement": "glycan array binding signal (z-score)", "setting": "[20]", "value": -0.816},
      {"measurement": "glycan array binding signal (z-score)", "setting": "[21]", "value": -1.16},
      {"measurement": "glycan array binding signal (z-score)", "setting": "[22]", "value": -0.83},
      {"measurement": "glycan array binding signal (z-score)", "setting": "[23]", "value": -0.444},
      {"measurement": "glycan array binding signal (z-score)", "setting": "[24]", "value": -0.527},
      {"measurement": "glycan array binding signal (z-score)", "setting": "[25]", "value": 0.704},
      {"measurement": "glycan array binding signal (z-score)", "setting": "[26]", "value": -0.275},
      {"measurement": "glycan array binding signal (z-score)", "setting": "[27]", "value": -0.523},
      {"measurement": "glycan array binding signal (z-score)", "setting": "[28]", "value": 1.51}
    ]}
  ]
}
